Here are results for 40 compounds from PubChem BioAssay (NCATS).

SMILES strings stand for the structures. Inconclusive results are not listed. A call without a number means that no potency is given here. Calls of active or inactive are those of the source. Calls come from the whole dose curve.
Potency is the fitted concentration of half-maximal effect.

The test can be described thus: A High-Content qHTS Against Drug Library for the Identification of Small Molecules that Inhibit DYT1 Early Onset Primary Dystonia-Associated Cell Pathology (AID 1645839). The conditions noted are these: HEK293 Flp-In EGFP-delE TorsinA, punctate imaging, 48 h; series mostly up to 46.1 µM. An excerpt:
Nicole Calakos M.D., Ph.D.
Duke University School of Medicine, Durham, NC
In DYT1 dystonia due to delGAG in the TOR1A gene, there is a robust and widely replicated finding of TorsinA protein mislocalization caused when the mutant protein is in excess of the wildtype protein (1-7). Stable HEK293 cell lines were created that replicate this phenomenon. Inducible expression of an EGFP-hu delE TorsinA encoding cDNA causes pronounced punctate cellular distribution. […] This phenotypic difference in EGFP-huTorsinA fusion protein distribution serves as an indicator of cell pathology. […] RNAi screen results with the assay were validated in DYT1 patient cell phenotypes, intersected with a known dystonia gene, and led to discovery of new human genetic dystonia associations.
The bioassay described herein is a high-content image screen with two readouts. The "%pathology" readout is the primary qHTS data channel, while the "cellcount" is the counterscreen qHTS channel. Desired active compounds are those that show inhibition in %pathology channel but no activity or minimal toxicity in cellcount readout.
1. Kustedjo, K., Bracey, M.H., and Cravatt, B.F. (2000). […] J. Biol. Chem. 275, 27933 - 27939.
2. Bragg, D.C., Kaufman, C.A., Kock, N., and Breakefield, X.O. (2004). Inhibition of N-linked glycosylation prevents inclusion formation by the dystonia-related mutant form of torsinA. Mol. Cell. Neurosci. 27, 417 - 426.
3. Gonzalez-Alegre, P., and Paulson, H.L. (2004). Aberrant Cellular Behavior of Mutant TorsinA Implicates Nuclear Envelope Dysfunction in DYT1 Dystonia. J. Neurosci. 24, 2593 - 2601.
4. Goodchild, R.E., and Dauer, W.T. (2004). Mislocalization to the nuclear envelope: an effect of the dystonia-causing torsinA mutation. Proc. Natl. Acad. Sci. U. S. A. 101, 847 - 852.
5. Kock, N., Allchorne, A.J., Sena-Esteves, M., Woolf, C.J., and Breakefield, X.O. (2006). RNAi blocks DYT1 mutant torsinA inclusions in neurons. Neurosci. Lett. 395, 201 - 205.
6. Hewett, J.W., Nery, F.C., Niland, B., Ge, P., Tan, P., Hadwiger, P., Tannous, B.A., Sah, D.W.Y., and Breakefield, X.O. (2008). siRNA knock-down of mutant torsinA restores processing through secretory pathway in DYT1 dystonia cells. Hum. Mol. Genet. 17, 1436 - 1445.
7. Calakos, N., Patel, V.D., Gottron, M., Wang, G., Tran-Viet, K.N., Brewington, D., Beyer, J.L., Steffens, D.C., Krishnan, R.R., and Zuchner, S. (2010). Functional evidence implicating a novel TOR1A mutation in idiopathic, late-onset focal dystonia. J. Med. Genet. 47, 646 - 650.
8. Rittiner* JE, Caffall* ZF, Hernandez-Martinez R, Sanderson SM, Pearson JL, Tsukayama KK, Liu AY, Xiao C, Tracy S, Shipman MK, Hickey P, Johnson J, Scott B, Stacy M, Saunders-Pullman R, Bressman S, Simonyan K, Sharma N, Ozelius LJ, Cirulli ET, Calakos N. Functional Genomic Analyses of Mendelian and Sporadic Disease Identify Impaired eIF2alpha Signaling as a Generalizable Mechanism for Dystonia. Neuron. 2016 Dec 21;92(6):1238-1251. doi: 10.1016/j.neuron.2016.11.012. Epub 2016 Dec 8. PMID: 27939583; PMCID: PMC5320521.
High-content, High-throughput Drug Screening Assay
The TorsinA mislocalization assay was modified from the previously published assay to accommodate compound testing in 1536 well format.1 Briefly, Flp-In T-REx 293 cells from Invitrogen in which a single copy of a cDNA is recombined into a specific genomic locus was used to create tetracycline-inducible expression of cDNA encoding either EGFP-hTOR1A (WT) or EGFP-delE hTOR1A (DYT1). WT and DYT1 cells were diluted to a concentration of 2 x 10^5 cells/mL in reduced serum media (DMEM High Glucose containing 1% tetracycline-tested FBS, 2 mM L-Glutamine, and 1% Penicillin/Streptomycin). 4 µl of WT cells and 4 µl of DTY1 cells were added to column 1 and columns 2-48, respectively, of a poly-D-lysine-coated, low base, black, clear bottom 1536 well plate (Corning, Corning, NY) using the BioRAPTR FRD Microfluidic Workstation (Beckman Coulter, Indianapolis, IN). The final cell number was 800 cells/well. […]
On the technique in general: qHTS replaces the single test concentration by a dilution series.
With `CC(N=C(NC#N)Nc1ccncc1)C(C)(C)C` (stereo not given), the Potency entry is “inactive”.

Regarding `CN=C(NC#N)NCCSCc1nc[nH]c1C`, the Potency result is “inactive”. As to `CCCCOCCOCCOCc1cc2c(cc1CCC)OCO2`, the Potency entry is “inactive”. As to `CCn1ccnc1CC1COc2ccccc2O1` (stereo not given), the Potency entry is “inactive”.

For `Cc1scc2c1N(C(=O)CN1CCN(C)CC1)c1ccccc1NC2=O`, the Potency entry was “inactive”. With `CN1CCN(CC(=O)N2c3ccccc3C(=O)Nc3cccnc32)CC1`, the % pathology change, negative = correction is 18.1% [at 4.63 µM] (inactive). With `C[C@]12CCC(=O)C=C1CC[C@@H]1[C@@H]2C(=O)C[C@@]2(C)[C@H]1CC[C@]2(O)C(=O)CO`, the Potency entry is “inactive”. Regarding `CCN(CC)CCOCCOC(=O)C1(c2ccccc2)CCCC1`, the Potency result is “inactive”.

Regarding `NC(=O)c1ncn([C@@H]2O[C@H](CO)[C@@H](O)[C@H]2O)c1O`, the Potency result is “inactive”.

For the compound `CC1=C(C)C(=O)C(CCCCC#CCCCC#CCO)=C(C)C1=O`, the Potency result was “inactive”. For the compound `CCCN(CCC)CCc1cccc2c1CC(=O)N2`, the Potency entry was “inactive”. For the compound `O=C(CCCN1CCC(O)(c2cccc(C(F)(F)F)c2)CC1)c1ccc(F)cc1`, the Potency result was “inactive”. Regarding `O=C(O)CP(=O)(O)O`, the Potency entry is “inactive”. The same measure, in the same setting: the same measure for `COc1ccc(CN(CCN(C)C)c2ccccn2)cc1`: “inactive”. `C[C@H](CS)C(=O)N1CCC[C@H]1C(=O)O`: the Potency entry was “inactive”.

Turning to `CN(C)[C@@H]1C(=O)C(C(N)=O)=C(O)[C@@]2(O)C(=O)C3=C(O)c4c(O)ccc(Cl)c4[C@@H](O)[C@H]3C[C@@H]12`, the Potency result was “inactive”. With `CCOC(=O)C1=C(C)NC(C)=C(C(=O)OC)C1c1cccc([N+](=O)[O-])c1` (stereo not given), the Potency result was “inactive”. As for `CCCOc1ccccc1-c1nc2n[nH]nc2c(=O)[nH]1`, the Potency entry was “inactive”. Regarding `CCN(Cc1ccncc1)C(=O)C(CO)c1ccccc1` (stereo not given), the Potency result is “inactive”. In the case of `CN(C)C(=O)Oc1ccc[n+](C)c1`, the Potency result is “inactive”. Consider `NCCCNCCSP(=O)(O)O`, for which the % pathology change, negative = correction is 18.3% [at 9.22 µM] (inactive). On to `C[C@]12CCC(=O)C=C1CC[C@@H]1[C@@H]2CC[C@@]2(C)[C@H]1CC[C@]2(O)C(=O)CO`, for which the Potency entry was “inactive”. `NC(N)=N/N=C/c1c(Cl)cccc1Cl`: the Potency result is “inactive”. As for `c1cnc(N2CCN(Cc3ccc4c(c3)OCO4)CC2)nc1`, the Potency result was “inactive”. For `CNC1(C)C2CCC(C2)C1(C)C` (stereo not given), the Potency entry is “inactive”.

As for `COC(=O)C1=C(C)NC(C)=C(C(=O)OC(C)(C)CN(C)CCC(c2ccccc2)c2ccccc2)C1c1cccc([N+](=O)[O-])c1` (stereo not given), the Potency is 10 µM (active). Turning to `CCO/C([O-])=N/c1c[n+](N2CCOCC2)no1`, the Potency result is “inactive”.

For the compound `CN(C)CCOC(=O)COc1ccc(Cl)cc1`, the Potency result was “inactive”.

In the case of `O=C(O)CCCCCCCC(=O)O`, the Potency result was “inactive”. `CC(=O)Nc1nnc(S(N)(=O)=O)s1`: the Potency entry was “inactive”. On the same count and under the same terms, to `CCCCNC(=O)NS(=O)(=O)c1ccc(C)cc1` belongs “inactive”.

Turning to `N[C@@H](COP(=O)(O)O)C(=O)O`, the Potency result was “inactive”. Turning to `CC(C)NCC(O)c1cc(O)cc(O)c1` (stereo not given), the Potency result was “inactive”.

As for `CC[N+](C)(C)c1cccc(O)c1`, the Potency result is “inactive”.

Turning to `Nc1c2c(nc3ccccc13)CCCC2O` (stereo not given), the Potency result is “inactive”. Regarding `CN(C)CC[C@@H](c1ccc(Br)cc1)c1ccccn1`, the Potency result was “inactive”.

For `CCn1nc(C(=O)O)c(=O)c2cc3c(cc21)OCO3`, the Potency entry is “inactive”. Regarding `CC(=O)OC(C)C[N+](C)(C)C` (stereo not given), the Potency result was “inactive”.

For the compound `C[C@]12C=CC(=O)C=C1CC[C@H]1[C@@H]3C[C@@H](O)[C@](O)(C(=O)CO)[C@@]3(C)C[C@H](O)[C@@]12F`, the Potency entry was “inactive”.

With `O=c1[nH]c(=O)n([C@H]2C[C@H](O)[C@@H](CO)O2)cc1Br`, the Potency result was “inactive”.
